# Measured values published in PubChem BioAssay (NCATS).
# Inconclusive results are not listed. Entries that show only a call come without a potency. Activity calls are given as the source filed them. Calls follow the shape of the dose curve; as a rule, active = well fitted inhibition curve with a large enough effect; inconclusive = small, poorly fitted or top-dose-only effect; inactive = no such curve, though single readings can be large or run the other way.
# Biological target: Cytochrome P450 3A4 (Homo sapiens) (UniProt P08684)
# Assay: qHTS Assay for Inhibitors and Substrates of Cytochrome P450 3A4 (AID 884); also: nearly all actives have a fitted effect of over 50% in size
# Conditions: recombinant CYP3A4, Luciferin-PPXE luminescence; series mostly up to 57.1 µM
# Method: NIH Molecular Libraries Screening Centers Network [MLSCN]
# NIH Chemical Genomics Center [NCGC]
# The P450 gene superfamily is involved in the metabolism and clearance of xenobiotics. This assay used human CYP3A4 to measure the dealkylation of luciferin-6' phenylpiperazinylyl (Luciferin-PPXE; […]) to luciferin. The luciferin is then measured by luminescence after the addition of a luciferase detection reagent. Luciferin-PPXE concentration in the assay was equal to its KM for CYP3A4. Inhibitors and some substrates limit the production of luciferin, and decrease measured luminescence.
# NCGC Assay Protocol Summary:
# Two uL of enzyme and substrate mix (final concentrations: 20nM CYP3A4, 25uM Luciferin-PPXE, 200mM KPO4) were dispensed into a white, solid bottom 1536-well microtiter plate. 23nL of compound was transferred by a pin tool. The plate was incubated at RT for 10 min. Two uL of an NADPH regeneration solution (Promega supplied reagent) was dispensed and the reaction was allowed to continue for 60 min at RT. Then the reaction was stopped by reconstituted luciferin detection buffer. After another 20 min of incubation the plate was read on the ViewLux (Perkin Elmer) at 60 sec exposure and 2x2 binning. This protocol was carried out with Promega-Glo reagents and further information can be found at http://www.promega.com/tbs/tb325/tb325.pdf. Data were normalized to the to AC100 inhibition (57 uM ketoconazole).
# Keywords: P450, CYP3A4, Luciferase, MLSMR, MLSCN, NIH Roadmap, qHTS, NCGC
# Cytochrome P450 3A4 (Homo sapiens), sequence (P08684 whole entry, looked up): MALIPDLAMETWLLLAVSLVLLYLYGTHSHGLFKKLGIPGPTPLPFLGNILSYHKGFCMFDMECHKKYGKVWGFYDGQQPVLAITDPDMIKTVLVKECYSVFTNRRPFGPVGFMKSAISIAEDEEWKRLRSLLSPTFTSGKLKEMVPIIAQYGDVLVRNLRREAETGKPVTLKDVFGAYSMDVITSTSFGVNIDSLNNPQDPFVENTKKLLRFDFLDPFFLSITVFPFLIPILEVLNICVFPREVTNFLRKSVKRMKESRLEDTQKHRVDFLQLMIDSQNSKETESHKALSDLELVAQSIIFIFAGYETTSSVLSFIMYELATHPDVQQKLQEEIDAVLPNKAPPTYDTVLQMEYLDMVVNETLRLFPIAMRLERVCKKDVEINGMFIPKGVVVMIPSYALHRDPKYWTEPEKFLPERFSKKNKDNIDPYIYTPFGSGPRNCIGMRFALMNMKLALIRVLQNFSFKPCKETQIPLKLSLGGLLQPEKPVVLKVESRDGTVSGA
row,Structure (SMILES),Potency
1,C=CC(=O)OCCCC,inactive
2,Cc1cc(C)cc(N)c1,inactive
3,Cc1cc(C)cc(O)c1,inactive
4,Nc1cccc2c(=O)[nH][nH]c(=O)c12,inactive
5,Cc1cccc(C)c1[N+](=O)[O-],inactive
6,c1ccsc1,inactive
7,CCCCCCCCC,inactive
8,C1CCCC1,inactive
9,CCCCCCC=O,inactive
10,O=CNc1ccccc1,inactive
11,CCC(C)=O,inactive
12,CCOC(=O)OCC,inactive
13,Cc1ccc(C(C)(C)C)cc1,inactive
14,Cc1nc2ccc(Cl)cc2[nH]1,inactive
15,C=CCCCCCC,inactive
16,ClC/C=C/CCl,inactive
17,O=C1OC(=O)c2c(Cl)c(Cl)c(Cl)c(Cl)c21,inactive
18,O=C(O)c1ccccc1C(=O)O,inactive
19,Nc1ccccc1S(=O)(=O)O,inactive
20,OC1CCCC1,inactive

row,Structure (SMILES),Potency
1,BrC(Br)C(Br)Br,inactive
2,C1CCC2OC2C1 (stereo not given),inactive
3,NCCCCCCN,inactive
4,Fc1ccccc1,inactive
5,CC(=O)c1ccccn1,inactive
6,CCCCCO,inactive
7,Cc1ccc(C)c([N+](=O)[O-])c1,inactive
8,C1CCOC1,inactive
9,COC(=O)c1ccccc1,inactive
10,CCCCC/C=C/C=C/C=O,inactive
11,CCCCCCCN,inactive
12,CCCCCCCCC/C=C/CC1CC(=O)OC1=O (stereo not given),inactive
13,C=CCOC(=O)COCCC(C)C,inactive
14,CCCCCCC(=O)O,inactive
15,CC(=O)c1cc(C)oc1C,inactive
16,O=Cc1ccccc1Cl,inactive
17,CC(C)C=O,inactive
18,Cc1ccc2oc(=O)ccc2c1,inactive
19,OC/C(Br)=C(\Br)CO,inactive
20,CCCC(Cl)CCCC(Cl)CCC(Cl)CCC(Cl)CCC(Cl)CCCC(Cl)CCC (stereo not given),inactive
